{"source": "PubChem BioAssay (NCI)", "note": "The panel holds about 83,000 compounds, 20% with a hit somewhere; the sample as a whole holds those more often.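 Note: values are percent growth. 100 is the growth of untreated cells, values between 100 and 0 indicate rising inhibition; between -100 and 0 indicates cell death.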 The source made the active and inactive calls.", "data": [{"system": "MDA-MB-468 breast", "experiment": "NCI-60 one-dose screen, 48 h (100 = growth as untreated, 0 = no growth, -100 = all killed)", "settings": "10 µM unless noted", "procedure": "Growth inhibition of the MDA-MB-468 human Breast tumor cell line is measured as a screen for anti-cancer activity. Cells are grown in 96 well plates and exposed to the test compound for 48 hours. Compounds are tested at a single concentration, which is 10^-5 M for most compounds. The reported endpoint is percent growth (GI% or GIPRCNT), where numbers from 0 - 100% represent growth inhibition, and numbers from -100% - 0 represent cell death. For example, a value of 40 represents 60% growth inhibition. A value of 0 means no net growth occurred over the course of the experiment. A value of -40 indicates 40% of cells at the beginning of the experiment died by the end of the experiment. A value of -100 means all cells are dead at the end of the experiment.\nNCI-60 Human Tumor Cell Lines Screen was performed using the standard one-dose NCI protocol, which is described in more detail at https://dtp.cancer.gov/discovery_development/nci-60/default.htm.\nCompounds with GIPRCNT values below 10 were considered active. Activity score was based on GIPRCNT using the following formula: […]\nScore is 0 for GIPRCNT values of 100 or above, 50 for GIPRCNT values of 0, and 100 for GIPRCNT values of -100.", "values": [{"smiles": "CCCCOc1ccc(NC(=O)n2nc(N=NN(C)C)c3ccc(Cl)cc32)cc1", "growth": "97.9% (inactive)"}, {"smiles": "COc1ccc(/C=C2\\CN(C(=O)CCN3CCC(=NO)CC3)C/C(=C\\c3ccc(OC)cc3)C2=O)cc1", "growth": "-27.5% (active)"}, {"smiles": "COc1ccc(OC)c(/C=C/C(=O)N/N=C/c2ccccc2)c1", "growth": "28.1% (inactive)"}, {"smiles": "CNCc1ccccc1CN(CC(=O)Nc1ccc2c(c1)CC1(C2)C(=O)Nc2ncccc21)C(=O)C(C)(C)C", "note": "(stereo not given)", "growth": "107% (inactive)"}, {"smiles": "COc1ccc2c(c1)c(-c1nc(-c3cn(C)c4ncccc34)cs1)cn2CCN", "growth": "16.1% (inactive)"}, {"smiles": "Oc1ccccc1/C=N\\NC(=S)Nc1ccc(F)cc1", "growth": "2.61% (active)"}, {"smiles": "c1ccc(-c2ccc3ccccc3c2)cc1", "growth": "91.8% (inactive)"}, {"smiles": "Nc1nc(-c2ccccc2)c(CCCOc2ccc(NC(=O)CBr)cc2)c(=O)[nH]1", "growth": "104% (inactive)"}, {"smiles": "O=C1c2cc3c(cc2-c2c1c1cc(Cl)c(Cl)cc1c(=O)n2C[C@H](O)CO)OCO3", "growth": "-54.1% (active)"}, {"smiles": "NC(=S)N1N=C(c2ccccc2)CC1c1cn(-c2ccccc2)nc1-c1ccc(OCc2ccccc2)cc1", "note": "(stereo not given)", "growth": "102% (inactive)"}, {"smiles": "O=[N+]([O-])c1ccc(N2CCN=N2)cc1", "growth": "93.9% (inactive)"}, {"smiles": "Nc1n[nH]c2cc(F)c([C@@H]3Nc4c(F)cc5[nH]ncc5c4[C@H]4C5CCC(C5)[C@@H]34)cc12", "note": "(stereo not given in full)", "growth": "-0.149% (active)"}, {"smiles": "Cc1oc2ccc(O)c(CN3CCCCCC3)c2c1C(=O)Nc1ccc(C(F)(F)F)cc1", "growth": "5.74% (active)"}, {"smiles": "O=C(C[C@]1(O)C(=O)Nc2ccc(Br)cc21)c1ccco1", "growth": "109% (inactive)"}, {"smiles": "COc1ccc(-c2c(C(N)=O)c(N)n(Cc3nc4ccccc4[nH]3)c(=O)c2C#N)c(OC)c1", "growth": "99.2% (inactive)"}, {"smiles": "CCCCCCCn1cc2c(N[C@H](C)c3ccccc3)ncnc2n1", "growth": "119% (inactive)"}, {"smiles": "N#Cc1c(-c2ccccc2)nc(SCc2nnc(-c3ccc(Cl)cc3)o2)[nH]c1=O", "growth": "103% (inactive)"}, {"smiles": "O=C(NCc1ccco1)C1CN(c2ccc(Cl)cc2)N(c2ccc(Cl)cc2)C1=O", "note": "(stereo not given)", "growth": "42.4% (inactive)"}, {"smiles": "CN(C)c1ncnc2c1cnn2C", "growth": "106% (inactive)"}, {"smiles": "COc1ccc(C2CC(c3ccc(Nc4nc(NCCO)nc(Nc5ccc(Cl)cc5)n4)cc3)=Nc3c(N)nc(N)nc3N2)cc1", "note": "(stereo not given)", "growth": "-23% (active)"}, {"smiles": "O=C1[C@H]2Cc3c([nH]c4ccccc34)[C@@H](c3c(Cl)cccc3Cl)N2C(=O)CN1C1CCN(Cc2ccccc2)CC1", "growth": "97.7% (inactive)"}, {"smiles": "COc1ccc(OC)c(C(=O)Nc2cccc(-c3cc(=O)c4ccccc4o3)c2)c1", "growth": "92.9% (inactive)"}, {"smiles": "CN(Cc1ccccc1)c1nc(Cl)c(C2CC(c3ccc(Cl)cc3)=Cc3[nH][nH]c(=O)c32)s1", "note": "(stereo not given)", "growth": "106% (inactive)"}, {"smiles": "Oc1ccccc1-c1nnc(SCc2ccc(O)c3ncccc23)o1", "growth": "44.4% (inactive)"}, {"smiles": "CC(O)CN(CC(C)O)N(CC(C)O)CC(C)O", "note": "(stereo not given)", "growth": "105% (inactive)"}, {"smiles": "Clc1cc2c(c(CSc3nc4ccccc4n4cccc34)c1)OCOC2", "growth": "-1.64% (active)"}, {"smiles": "COc1ccc(-c2n/c(=C\\c3c(O)[nH]c4ccc(OC)cc34)cc3c2=Nc2ccccc2-3)cc1", "growth": "-46.8% (active)"}, {"smiles": "C(=C\\c1nccc2c1[nH]c1ccccc12)/c1ccccc1", "growth": "-54% (active)"}, {"smiles": "CC1(c2ccc3ccccc3c2)CCC(=O)O1", "note": "(stereo not given)", "growth": "100% (inactive)"}, {"smiles": "O=C(O)c1cn(C2CC2)c2cc(N3CCN(C(=O)c4cc(-c5ccc(Cl)cc5)nc5ccccc45)CC3)c(F)cc2c1=O", "growth": "99% (inactive)"}, {"smiles": "CC/C(Cc1ccccc1)=C(\\c1ccc(OCCN2CCCCCC2)cc1)c1ccc(OC(=O)NCc2ccccc2)cc1", "growth": "53.3% (inactive)"}, {"smiles": "O=C1C2=C(CCN(Cc3ccccc3)C2)N2CCN=C2N1Cc1ccc(C(F)(F)F)cc1", "growth": "8.96% (active)"}, {"smiles": "O=C1/C(=C/c2ccccc2)Oc2ccc(O)c(I)c21", "growth": "104% (inactive)"}, {"smiles": "CN1CCc2nc3sc(C(N)=O)c(N)c3c(-c3cccs3)c2C1", "growth": "14.2% (inactive)"}, {"smiles": "COc1ccc(-c2nc(C#N)c(N3CCC(S(=O)(=O)N4CCOCC4)CC3)o2)cc1", "growth": "107% (inactive)"}, {"smiles": "COc1ccc(-c2nnc(-c3ccc4c(c3)nc(-c3ccccc3)n4C3CCCCC3)o2)cc1", "growth": "83.8% (inactive)"}, {"smiles": "COC(=O)[C@]12CC[C@@H](C)[C@H](C)[C@@H]1C1=CC[C@@H]3[C@@]4(C)CC(=O)[C@H](O)[C@@](C)(CO)[C@@H]4C(=O)C[C@@]3(C)[C@]1(C)CC2", "growth": "-4.93% (active)"}, {"smiles": "NC1=NC(c2ccccc2)N=C(Nc2ccccc2)N1", "note": "(stereo not given)", "growth": "9.95% (active)"}, {"smiles": "CCNC(=O)c1[nH]cc(-c2ccc(OC)cc2)c1-c1cc(OC)c(OC)c(OC)c1", "growth": "18.5% (inactive)"}, {"smiles": "COc1cccc(-n2cc(-c3nc(Cl)c4ccccc4n3)nn2)c1", "growth": "117% (inactive)"}]}]}
